Measurements published in PubChem BioAssay (NCATS).
Results filed as inconclusive are left out. Activity calls are given as the source filed them. Calls follow the shape of the full dose curve.

Assay: qHTS for inhibitors of Rabies Virus screened against the NCATS CANVASS Library (AID 1347402); also: 0% is about no effect
Settings: Rabies virus infection cell assay; series mostly up to 45.9 µM; activity change, negative = inhibition: at the top concentration
For `COc1cc2ccc(=O)oc2c(O)c1O[C@@H]1O[C@H](CO)[C@@H](O)[C@H](O)[C@H]1O`, the “activity change, negative = inhibition” value was 7.6% [at 27.4 µM] (inactive). With `C[C@@H]1C[C@H]2C[C@]3(CCCCN3C)[C@@H]3C[C@H]2[C@H](C1)N(C)C3` the “activity change, negative = inhibition” value was -24.5% (inactive). For `COc1ccc2cc(NC(=O)C3=NO[C@H]4[C@H](O)C=C[C@@H](Cl)[C@@]4(O)C3)c(=O)oc2c1OC`, the “activity change, negative = inhibition” value was -7.85% (inactive). In the case of `C[C@@]12CCC[C@@](C)(C(=O)O)[C@H]1CC[C@]13C[C@H]4C[C@H](O[C@@]4(C)C1)[C@H]32`, the “activity change, negative = inhibition” value is reported as -22.6% (inactive). For `O=C1CC(c2ccc(O)cc2)Oc2ccccc21` (configuration not stated), the “activity change, negative = inhibition” value was -28.2% (inactive). With `COc1cc(C2OCC3C(c4ccc(O)c(OC)c4)OCC23)ccc1O` (configuration not stated) the activity change, negative = inhibition was 3.04% [at 9.14 µM] (inactive). For `C[C@@H](O)[C@H]1OC(=O)C=C2[C@]3(C)[C@H]4[C@H](OC(=O)[C@@]4(C)[C@@H](O)[C@H]4O[C@H]43)[C@H]3O[C@@]231`, the “activity change, negative = inhibition” value was 6.7% (inactive). For `C[C@@H]1O[C@H](c2c(O)cc(O)c3c(=O)cc(-c4ccc(O)cc4)oc23)[C@H](O)[C@H](O)[C@H]1O`, the “activity change, negative = inhibition” value was -2.2% (inactive). In the case of `CC1C(=O)C23CCC1C[C@]21O[C@@H]2C(C)(C)C=CC(=O)[C@@]23COC1=O` (some centres not stated), the “activity change, negative = inhibition” value is reported as -6.78% (inactive). For `CC(=O)NC[C@@H]1O[C@H](CC/C=C(C)/C(C)=C/C=O)[C@H](C)C[C@H]1O`, the “activity change, negative = inhibition” value was 5.68% (inactive). For `CO[C@@H]1[C@H](O)[C@@H](C)O[C@@H](OC[C@@H]2C(C)OC(=O)/C=C/[C@H](C)C(O[C@@H]3O[C@H](C)CC4(OC(=O)O[C@@H]4C)C3O)[C@@H](C)CC(C)C(=O)/C=C/[C@H]3OC23)[C@@H]1OC` (some centres not stated), the “activity change, negative = inhibition” value was -12.7% (inactive). In the case of `CC[C@@H]1C[C@@]2(CC)OC(=O)[C@@]3(CC)OC(=O)[C@@H]1[C@@H]23`, the “activity change, negative = inhibition” value is reported as -0.942% (inactive).
